Source: PubChem BioAssay (EPA / NIEHS)
Active and inactive are the calls of the source. The calls were made as follows: active = hit-call score of the fitted dose curve at least 0.9, where 1 is the maximum; inactive = score below 0.9.

Experiments:
Conditions in all cases: mRNA level, 48 h; actives raise or lower the signal
[1] = read-out: Bcl-2 (BAX) gene, BAX (gene 581); assay: LTEA_HepaRG_BAX: Life Technologies and Expression Analysis (LTEA) Assay for Bcl-2 (BAX) gene using HepaRG (AID 2283470)
Procedure, shortened: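 Cells were thawed, plated for 48 h, moved to serum-free induction medium and dosed for 48 h (highest concentration 100 uM, half-log steps, 0.5% DMSO). Total RNA was then analysed for BAX expression by qRT-PCR.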

[2] = read-out: adenosine kinase (ADK) gene, ADK (gene 132); assay: LTEA_HepaRG_ADK: Life Technologies and Expression Analysis (LTEA) Assay for adenosine kinase (ADK) gene using HepaRG (AID 2283471)
Procedure, shortened: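 Following 48 h exposure of HepaRG cells in 0.5% DMSO (top concentration 100 uM, duplicate wells), ADK mRNA induction or suppression was measured by qRT-PCR, normalised to ACTB/GAPDH/POLR2A, and fitted bidirectionally relative to vehicle.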

[3] = read-out: Alpha-fetoprotein (AFP) gene, AFP (gene 174); assay: LTEA_HepaRG_AFP: Life Technologies and Expression Analysis (LTEA) Assay for Alpha-fetoprotein (AFP) gene using HepaRG (AID 2283472)
Procedure, shortened: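 Chemicals were tested on differentiated HepaRG cells for 48 hours at eight concentrations up to 100 uM, with 0.5% DMSO as vehicle. AFP expression was then quantified by qRT-PCR and analyzed for gain or loss relative to DMSO.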

BCL2L11 (gene 10018) = assay: LTEA_HepaRG_BCL2L11: Life Technologies and Expression Analysis (LTEA) Assay for Bcl-2 (BCL2L11) gene using HepaRG (AID 2283473)
Procedure, shortened: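 Differentiated human HepaRG cells in serum-free induction medium were exposed in duplicate for 48 h to eight concentrations (top 100 uM, half-log steps, 0.5% DMSO). BCL2L11 mRNA was quantified by TaqMan qRT-PCR, normalized to ACTB/GAPDH/POLR2A, bidirectional fit versus DMSO.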

[4] = read-out: Apolipoprotein A-V (APOA5) gene, APOA5 (gene 116519); assay: LTEA_HepaRG_APOA5: Life Technologies and Expression Analysis (LTEA) Assay for Apolipoprotein A-V (APOA5) gene using HepaRG (AID 2283474)
Procedure, shortened: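 Differentiated human HepaRG cells were exposed in duplicate for 48 h to eight half-log concentrations from 100 uM in 0.5% DMSO. APOA5 mRNA was quantified by TaqMan qRT-PCR, normalized to ACTB, GAPDH and POLR2A, and fitted bidirectionally against DMSO.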

[5] = read-out: Apoptosis regulator Bcl-2 (Homo sapiens) (UniProt P10415); assay: LTEA_HepaRG_BCL2: Life Technologies and Expression Analysis (LTEA) Assay for Bcl-2 gene using HepaRG (AID 2283475)
Procedure, shortened: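 Plated human HepaRG cells are exposed to test chemicals for 48 h across eight concentrations from 100 uM downward in half-log steps (0.5% DMSO). BCL2 expression is then measured by qRT-PCR with housekeeping normalisation and fitted bidirectionally against vehicle.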

[6] = read-out: Bcl-2 (BID) gene, BID (gene 637); assay: LTEA_HepaRG_BID: Life Technologies and Expression Analysis (LTEA) Assay for Bcl-2 (BID) gene using HepaRG (AID 2283476)
Procedure, shortened: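 Cells are plated, cultured 48 h, switched to serum-free induction medium, then dosed 48 h (100 uM top, half-log steps, 0.5% DMSO). RNA is isolated and BID expression read by qRT-PCR.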

Caspase-3 (Homo sapiens) = Caspase-3 (Homo sapiens) (UniProt P42574); assay: LTEA_HepaRG_CASP3: Life Technologies and Expression Analysis (LTEA) Assay for cysteine-aspartic acid protease (CASP3) using HepaRG (AID 2283477)
Chain of Caspase-3 (Homo sapiens) (P42574 whole entry, looked up): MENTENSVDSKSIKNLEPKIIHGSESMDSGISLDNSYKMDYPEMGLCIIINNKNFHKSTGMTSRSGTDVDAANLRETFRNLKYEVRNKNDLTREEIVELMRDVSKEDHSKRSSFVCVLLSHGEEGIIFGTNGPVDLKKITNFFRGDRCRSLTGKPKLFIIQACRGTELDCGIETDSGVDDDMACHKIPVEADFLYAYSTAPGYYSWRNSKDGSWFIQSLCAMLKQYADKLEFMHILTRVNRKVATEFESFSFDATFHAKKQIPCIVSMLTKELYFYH
Procedure, shortened: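 Differentiated human HepaRG cells in serum-free induction medium were exposed 48 h to 8-point half-log concentrations from 100 uM (0.5% DMSO vehicle). CASP3 mRNA was measured by qRT-PCR, normalised to ACTB, GAPDH and POLR2A, with bidirectional fitting against DMSO.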

[7] = read-out: Cytochrome P450 (CYP24A1), CYP24A1 (gene 1591); assay: LTEA_HepaRG_CYP24A1: Life Technologies and Expression Analysis (LTEA) Assay for Cytochrome P450 (CYP24A1) using HepaRG (AID 2283478)
Procedure, shortened: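 Differentiated HepaRG cells, pre-cultured 48 h, were exposed in duplicate for 48 h in serum-free induction medium to 8 half-log concentrations (top 100 uM, 0.5% DMSO). CYP24A1 mRNA was quantified by TaqMan qRT-PCR, normalized to ACTB/GAPDH/POLR2A, fitted bidirectionally versus DMSO.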

[8] = read-out: Cytochrome P450 (CYP1A2), CYP1A2 (gene 1544); assay: LTEA_HepaRG_CYP1A2: Life Technologies and Expression Analysis (LTEA) Assay for Cytochrome P450 (CYP1A2) using HepaRG (AID 2283479)
Procedure, shortened: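 Differentiated human HepaRG cells in serum-free induction medium were exposed in duplicate for 48 h to 8-point half-log concentrations up to 100 uM in 0.5% DMSO. CYP1A2 mRNA measured by qRT-PCR, normalized to ACTB, GAPDH, POLR2A; bidirectional fit vs DMSO.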

[9] = read-out: cysteine-aspartic acid protease (CASP8), CASP8 (gene 841); assay: LTEA_HepaRG_CASP8: Life Technologies and Expression Analysis (LTEA) Assay for cysteine-aspartic acid protease (CASP8) using HepaRG (AID 2283480)
Procedure, shortened: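 Concentration-response in duplicate up to 100 uM (half-log steps, 0.5% DMSO) on differentiated HepaRG cultures for 48 h. Expression change of CASP8 mRNA is determined by TaqMan qRT-PCR with housekeeping-gene normalization.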

[10] = read-out: Cytochrome P450 (CYP2B6), CYP2B6 (gene 1555); assay: LTEA_HepaRG_CYP2B6: Life Technologies and Expression Analysis (LTEA) Assay for Cytochrome P450 (CYP2B6) using HepaRG (AID 2283481)
Procedure, shortened: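 Differentiated HepaRG cells, serum-free induction medium, exposed 48 h in duplicate to 8-point half-log concentrations from 100 uM in 0.5% DMSO. CYP2B6 mRNA by qRT-PCR, normalized to ACTB, GAPDH, POLR2A; bidirectional fit versus DMSO.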

[11] = read-out: Cytochrome P450 2C19 (Homo sapiens) (UniProt P33261); assay: LTEA_HepaRG_CYP2C19: Life Technologies and Expression Analysis (LTEA) Assay for CYP2C19 using HepaRG (AID 2283482)
Procedure, shortened: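 Differentiated human HepaRG cells were exposed for 48 h in serum-free induction medium to 8 concentrations (top 100 uM, half-log steps, 0.5% DMSO). CYP2C19 mRNA was measured by qRT-PCR, normalized to ACTB/GAPDH/POLR2A, and fitted bidirectionally against DMSO.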

CYP2C8 (gene 1558) = assay: LTEA_HepaRG_CYP2C8: Life Technologies and Expression Analysis (LTEA) Assay for CYP2C8 using HepaRG (AID 2283483)
Procedure, shortened: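 This is a transcriptional endpoint in HepaRG cultures: 48 h exposure, highest concentration 100 uM. CYP2C8 mRNA is quantified by TaqMan qRT-PCR.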

CYP2C9 (gene 1559) = assay: LTEA_HepaRG_CYP2C9: Life Technologies and Expression Analysis (LTEA) Assay for CYP2C9 using HepaRG (AID 2283484)
Procedure, shortened: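 Eight-point concentration-response (highest 100 uM, half-log dilutions) in HepaRG cells for 48 h; CYP2C9 expression by qRT-PCR normalized to ACTB, GAPDH, POLR2A. Bidirectional fit, DMSO baseline.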

CYP2E1 (gene 1571) = assay: LTEA_HepaRG_CYP2E1: Life Technologies and Expression Analysis (LTEA) Assay for CYP2E1 using HepaRG (AID 2283485)
Procedure, shortened: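 Readout is qRT-PCR of CYP2E1 mRNA, normalized to three housekeeping genes and fitted bidirectionally against 0.5% DMSO. HepaRG cells were dosed 48 h at eight concentrations, highest 100 uM with half-log dilutions.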

CYP4A11 (gene 1579) = assay: LTEA_HepaRG_CYP4A11: Life Technologies and Expression Analysis (LTEA) Assay for CYP4A11 using HepaRG (AID 2283486)
Procedure, shortened: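 Differentiated HepaRG cells, serum-free induction medium, exposed 48 h in duplicate to 8-point half-log series from 100 uM in 0.5% DMSO. CYP4A11 mRNA measured by qRT-PCR, normalized to ACTB, GAPDH, POLR2A; bidirectional fit versus DMSO.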

[12] = read-out: Cytochrome P450 3A4 (Homo sapiens) (UniProt P08684); assay: LTEA_HepaRG_CYP3A4: Life Technologies and Expression Analysis (LTEA) Assay for CYP3A4 using HepaRG (AID 2283487)
Procedure, shortened: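 In a human hepatic line (HepaRG), duplicate wells were treated 48 h with up to 100 uM chemical in half-log dilutions. Endpoint: CYP3A4 mRNA induction or loss relative to 0.5% DMSO vehicle, by qRT-PCR.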

[13] = read-out: DNA damage-inducible transcript 3 (DDIT3), DDIT3 (gene 1649); assay: LTEA_HepaRG_DDIT3: Life Technologies and Expression Analysis (LTEA) Assay for DNA damage-inducible transcript 3 (DDIT3) using HepaRG (AID 2283488)
Procedure, shortened: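 Cells are human HepaRG liver cells treated for 48 h with eight half-log concentrations up to 100 uM in 0.5% DMSO. Transcript levels come from qRT-PCR normalized to three housekeeping genes, with activity fitted in both directions relative to vehicle.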

[14] = read-out: Pro-epidermal growth factor (Homo sapiens) (UniProt P01133); assay: LTEA_HepaRG_EGF: Life Technologies and Expression Analysis (LTEA) Assay for Epidermal growth factor (EGF) using HepaRG (AID 2283489)
Procedure, shortened: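 Differentiated human HepaRG cells, plated 48 h then switched to serum-free induction medium, were exposed for 48 h to test chemicals (8-point half-log series, top 100 uM, 0.5% DMSO). EGF mRNA was quantified by qRT-PCR, normalized to ACTB, GAPDH, POLR2A.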

Chain of Cytochrome P450 2C19 (Homo sapiens) (P33261 whole entry, looked up): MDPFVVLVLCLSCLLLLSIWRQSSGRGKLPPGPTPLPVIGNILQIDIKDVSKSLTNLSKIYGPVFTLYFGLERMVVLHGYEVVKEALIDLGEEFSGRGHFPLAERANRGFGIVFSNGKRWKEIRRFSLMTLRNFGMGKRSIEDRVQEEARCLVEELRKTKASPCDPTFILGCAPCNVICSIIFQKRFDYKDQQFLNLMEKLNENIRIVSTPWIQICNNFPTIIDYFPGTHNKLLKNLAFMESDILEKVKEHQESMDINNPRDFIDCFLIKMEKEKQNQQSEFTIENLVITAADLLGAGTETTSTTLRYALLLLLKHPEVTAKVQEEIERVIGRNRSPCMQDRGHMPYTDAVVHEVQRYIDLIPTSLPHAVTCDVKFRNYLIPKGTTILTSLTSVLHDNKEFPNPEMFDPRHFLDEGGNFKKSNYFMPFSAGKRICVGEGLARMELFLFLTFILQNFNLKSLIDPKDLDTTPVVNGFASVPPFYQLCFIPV
Chain of Cytochrome P450 3A4 (Homo sapiens) (P08684 whole entry, looked up): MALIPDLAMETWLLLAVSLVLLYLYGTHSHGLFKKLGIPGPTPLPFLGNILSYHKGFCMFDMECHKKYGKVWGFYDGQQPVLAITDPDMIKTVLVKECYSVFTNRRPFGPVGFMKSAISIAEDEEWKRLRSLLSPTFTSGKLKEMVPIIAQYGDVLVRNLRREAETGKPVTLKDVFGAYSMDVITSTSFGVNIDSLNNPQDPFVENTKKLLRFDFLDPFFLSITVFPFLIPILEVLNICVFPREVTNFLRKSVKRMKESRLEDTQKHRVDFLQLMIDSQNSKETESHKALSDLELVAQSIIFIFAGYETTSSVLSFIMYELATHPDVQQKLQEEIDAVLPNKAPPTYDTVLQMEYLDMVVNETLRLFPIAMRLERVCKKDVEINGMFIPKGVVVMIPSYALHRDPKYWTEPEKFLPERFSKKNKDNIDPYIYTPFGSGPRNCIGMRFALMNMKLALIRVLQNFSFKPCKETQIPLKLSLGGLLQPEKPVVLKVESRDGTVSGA
Chain of Apoptosis regulator Bcl-2 (Homo sapiens) (P10415 whole entry, looked up): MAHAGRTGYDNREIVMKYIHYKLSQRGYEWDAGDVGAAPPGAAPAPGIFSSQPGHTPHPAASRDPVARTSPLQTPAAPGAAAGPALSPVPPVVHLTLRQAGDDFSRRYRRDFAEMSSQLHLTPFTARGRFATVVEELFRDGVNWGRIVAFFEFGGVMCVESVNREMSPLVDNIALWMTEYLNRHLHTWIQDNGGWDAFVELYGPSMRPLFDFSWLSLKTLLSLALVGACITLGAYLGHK

Cc1ccc(N=CN(C)C=Nc2ccc(C)cc2C)c(C)c1
outcome [1]: inactive | outcome [2]: inactive | outcome [3]: inactive | outcome (BCL2L11 (gene 10018)): inactive | outcome [4]: inactive | outcome [5]: inactive | outcome [6]: inactive | outcome (Caspase-3 (Homo sapiens)): inactive | outcome [7]: inactive | AC50 [8]: 51.6 µM (active) | outcome [9]: inactive | AC50 [10]: 30.3 µM (active) | outcome [11]: inactive | outcome (CYP2C8 (gene 1558)): inactive | outcome (CYP2C9 (gene 1559)): inactive | outcome (CYP2E1 (gene 1571)): inactive | outcome (CYP4A11 (gene 1579)): inactive | outcome [12]: inactive | outcome [13]: inactive | outcome [14]: inactive

CCNC(=O)NC(=O)C(C#N)=NOC
outcome [1]: inactive | outcome [2]: inactive | AC50 [3]: 75.6 µM (active) | outcome (BCL2L11 (gene 10018)): inactive | outcome [4]: inactive | outcome [5]: inactive | AC50 [6]: 0.234 µM (active) | outcome (Caspase-3 (Homo sapiens)): inactive | outcome [7]: inactive | outcome [8]: inactive | outcome [9]: inactive | AC50 [10]: 3.37 µM (active) | outcome [11]: inactive | outcome (CYP2C9 (gene 1559)): inactive | AC50 (CYP2E1 (gene 1571)): 50 µM (active) | outcome (CYP4A11 (gene 1579)): inactive | outcome [12]: inactive | AC50 [13]: 11.6 µM (active)

OC(c1ccc(Cl)cc1)(c1ccc(Cl)cc1)C(Cl)(Cl)Cl
AC50 [1]: 78.2 µM (active) | AC50 [2]: 74 µM (active) | outcome [3]: inactive | outcome (BCL2L11 (gene 10018)): inactive | AC50 [5]: 86.4 µM (active) | AC50 [6]: 85 µM (active) | AC50 (Caspase-3 (Homo sapiens)): 50 µM (active) | outcome [7]: inactive | outcome [8]: inactive | AC50 [9]: 50 µM (active) | AC50 [10]: 11.8 µM (active) | AC50 [11]: 85.2 µM (active) | AC50 (CYP2C8 (gene 1558)): 80.6 µM (active) | AC50 (CYP2C9 (gene 1559)): 81.6 µM (active) | AC50 (CYP2E1 (gene 1571)): 50 µM (active) | AC50 (CYP4A11 (gene 1579)): 65.4 µM (active) | AC50 [12]: 87.6 µM (active) | AC50 [13]: 77.2 µM (active) | outcome [14]: inactive

COC(=O)NS(=O)(=O)c1ccc(N)cc1
outcome [1]: inactive | outcome [2]: inactive | outcome [3]: inactive | outcome (BCL2L11 (gene 10018)): inactive | outcome [4]: inactive | outcome [6]: inactive | outcome (Caspase-3 (Homo sapiens)): inactive | outcome [7]: inactive | outcome [8]: inactive | outcome [9]: inactive | outcome [10]: inactive | outcome [11]: inactive | outcome (CYP2C8 (gene 1558)): inactive | outcome (CYP2C9 (gene 1559)): inactive | outcome (CYP2E1 (gene 1571)): inactive | outcome (CYP4A11 (gene 1579)): inactive | outcome [12]: inactive | outcome [13]: inactive | outcome [14]: inactive

CC(C)N1C(=O)c2ccccc2NS1(=O)=O
outcome [1]: inactive | outcome [2]: inactive | outcome [3]: inactive | outcome (BCL2L11 (gene 10018)): inactive | outcome [4]: inactive | outcome [6]: inactive | outcome (Caspase-3 (Homo sapiens)): inactive | outcome [7]: inactive | outcome [8]: inactive | outcome [9]: inactive | AC50 [10]: 50 µM (active) | outcome [11]: inactive | outcome (CYP2C9 (gene 1559)): inactive | outcome (CYP2E1 (gene 1571)): inactive | outcome (CYP4A11 (gene 1579)): inactive | outcome [12]: inactive | outcome [13]: inactive | outcome [14]: inactive

CC(C)Nc1nc(Cl)nc(NC(C)C)n1
outcome [1]: inactive | outcome [2]: inactive | AC50 [3]: 24.8 µM (active) | outcome (BCL2L11 (gene 10018)): inactive | outcome [4]: inactive | outcome [6]: inactive | outcome (Caspase-3 (Homo sapiens)): inactive | outcome [7]: inactive | outcome [8]: inactive | outcome [9]: inactive | AC50 [10]: 2.93 µM (active) | AC50 [11]: 4.74 µM (active) | outcome (CYP2C9 (gene 1559)): inactive | AC50 (CYP2E1 (gene 1571)): 37.8 µM (active) | outcome (CYP4A11 (gene 1579)): inactive | AC50 [12]: 7.35 µM (active) | outcome [13]: inactive | outcome [14]: inactive
